Hit rate of the full screen: of about 5,500 compounds, about 2,000 (36%) were called active. About 18% were inconclusive and are not listed. No stated cut-off is given here; in the data, active means normalized growth mostly below about 0.91 (no sharp cut-off); inconclusive means no clear call, values can overlap the other calls; inactive means mostly above about 0.92. The list shows a part of the results.
Experiment: chemical genetic growth profiling, strain panel (AID 1159580);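 further: tested at 20 µM; growth read once vehicle control cultures reached saturation at 30 °C; 1 = growth at the plate median or of vehicle wells; lower values mean less growth of the strain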
Details: growth OD

Measured: normalized growth

CC(NCCC(c1ccccc1)c1ccccc1)c1ccccc1 (configuration not stated)
active: S. cerevisiae deletion strains, locus YJR075W, strain HOC1, hits give low values 0.875 | S. cerevisiae deletion strains, locus YLR370C, strain arc18, hits give low values 0.822 | S. cerevisiae deletion strains, locus YML120C, strain ndi1, hits give low values 0.886 | S. cerevisiae deletion strains, locus YMR058W, strain fet3, hits give low values 0.849 | S. cerevisiae deletion strains, locus YMR231W, strain pep5, hits give low values 0.731 | S. cerevisiae deletion strains, locus YNL209W, strain ssb2, hits give low values 0.888 | S. cerevisiae deletion strains, locus YOL006C, strain TOP1, hits give low values 0.468 | S. cerevisiae deletion strains, locus YOR001W, strain rrp6, hits give low values 0.887 | S. cerevisiae deletion strains, locus YOR070C, strain gyp1, hits give low values 0.908 | S. cerevisiae deletion strains, locus YOR083W, strain WHI5, hits give low values 0.846 | S. cerevisiae deletion strains, locus YOR106W, strain vam3, hits give low values 0.618 | S. cerevisiae deletion strains, locus YOR136W, strain idh2, hits give low values 0.907 | S. cerevisiae deletion strains, locus YOR270C, strain vph1, hits give low values 0.375 | S. cerevisiae deletion strains, locus YOR290C, strain snf2, hits give low values 0.837 | S. cerevisiae deletion strains, locus YPL051W, strain arl3, hits give low values 0.767 | S. cerevisiae deletion strains, locus YPR163C, strain tif3, hits give low values 0.872
inactive: S. cerevisiae deletion strains, locus YKL009W, strain mrt4, hits give low values 0.944 | S. cerevisiae deletion strains, locus YKL068W, hits give low values 0.981 | S. cerevisiae deletion strains, locus YKL085W, strain MDH1 (second series), hits give low values 0.985 | S. cerevisiae deletion strains, locus YKL085W, strain MDH1, hits give low values 0.985 | S. cerevisiae deletion strains, locus YKL160W, strain elf1, hits give low values 0.908 | S. cerevisiae deletion strains, locus YKL190W, strain CNB1, hits give low values 0.988 | S. cerevisiae deletion strains, locus YKR001C, strain vps1, hits give low values 0.936 | S. cerevisiae deletion strains, locus YKR026C, strain gcn3, hits give low values 1.01 | S. cerevisiae deletion strains, locus YKR091W, strain srl3, hits give low values 1 | S. cerevisiae deletion strains, locus YLL001W, strain dnm1, hits give low values 0.945 | S. cerevisiae deletion strains, locus YLL026W, hits give low values 0.981 | S. cerevisiae deletion strains, locus YLL041C, strain sdh2, hits give low values 0.997 | S. cerevisiae deletion strains, locus YLR027C, strain aat2, hits give low values 0.934 | S. cerevisiae deletion strains, locus YLR039C, strain RIC1, hits give low values 1.28 | S. cerevisiae deletion strains, locus YLR058C, strain SHM2, hits give low values 0.958 | S. cerevisiae deletion strains, locus YLR102C, strain apc9, hits give low values 0.985 | S. cerevisiae deletion strains, locus YLR113W, strain HOG1, hits give low values 1.01 | S. cerevisiae deletion strains, locus YLR221C, strain rsa3, hits give low values 0.937 | S. cerevisiae deletion strains, locus YLR258W, strain gsy2, hits give low values 0.974 | S. cerevisiae deletion strains, locus YLR262C, strain YPT6 (second series), hits give low values 0.986 | S. cerevisiae deletion strains, locus YLR262C, strain YPT6, hits give low values 1.16 | S. cerevisiae deletion strains, locus YLR268W, strain sec22, hits give low values 0.989 | S. cerevisiae deletion strains, locus YLR320W, strain mms22, hits give low values 0.898 | S. cerevisiae deletion strains, locus YLR330W, strain CHS5, hits give low values 0.992 | S. cerevisiae deletion strains, locus YLR342W, strain FKS1 (second series), hits give low values 0.885 | S. cerevisiae deletion strains, locus YLR342W, strain FKS1, hits give low values 0.993 | S. cerevisiae deletion strains, locus YLR357W, strain rsc2, hits give low values 1 | S. cerevisiae deletion strains, locus YLR371W, strain rom2, hits give low values 0.97 | S. cerevisiae deletion strains, locus YLR384C, strain iki3, hits give low values 1 | S. cerevisiae deletion strains, locus YLR418C, strain cdc73, hits give low values 0.857 | S. cerevisiae deletion strains, locus YML016C, strain PPZ1, hits give low values 0.977 | S. cerevisiae deletion strains, locus YML032C, strain rad52, hits give low values 0.937 | S. cerevisiae deletion strains, locus YML124C, strain tub3, hits give low values 0.991 | S. cerevisiae deletion strains, locus YMR078C, strain ctf18, hits give low values 0.99 | S. cerevisiae deletion strains, locus YMR125W, strain sto1, hits give low values 0.946 | S. cerevisiae deletion strains, locus YMR129W, hits give low values 0.997 | S. cerevisiae deletion strains, locus YMR205C, strain PFK2, hits give low values 0.963 | S. cerevisiae deletion strains, locus YMR223W, strain ubp8, hits give low values 0.933 | S. cerevisiae deletion strains, locus YMR263W, strain SAP30, hits give low values 0.942 | S. cerevisiae deletion strains, locus YMR307W, strain GAS1, hits give low values 0.986 | S. cerevisiae deletion strains, locus YNL067W, strain RPL9B, hits give low values 0.948 | S. cerevisiae deletion strains, locus YNL071W, strain lat1, hits give low values 0.953 | S. cerevisiae deletion strains, locus YNL128W, strain TEP1, hits give low values 0.884 | S. cerevisiae deletion strains, locus YNL153C, strain GIM3, hits give low values 0.921 | S. cerevisiae deletion strains, locus YNL183C, strain NPR1, hits give low values 0.933 | S. cerevisiae deletion strains, locus YNL233W, strain BNI4, hits give low values 0.927 | S. cerevisiae deletion strains, locus YNL248C, strain rpa49, hits give low values 0.904 | S. cerevisiae deletion strains, locus YNL250W, strain rad50, hits give low values 0.943 | S. cerevisiae deletion strains, locus YNL271C, strain bni1, hits give low values 0.99 | S. cerevisiae deletion strains, locus YNL298W, strain CLA4, hits give low values 0.974 | S. cerevisiae deletion strains, locus YNL307C, strain MCK1, hits give low values 0.974 | S. cerevisiae deletion strains, locus YNL322C, strain KRE1 (second series), hits give low values 1.03 | S. cerevisiae deletion strains, locus YNL322C, strain KRE1, hits give low values 0.97 | S. cerevisiae deletion strains, locus YNR049C, strain mso1, hits give low values 1 | S. cerevisiae deletion strains, locus YNR052C, strain pop2, hits give low values 0.92 | S. cerevisiae deletion strains, locus YOL012C, strain htz1 0.924 | S. cerevisiae deletion strains, locus YOL147C, strain pex11, hits give low values 1 | S. cerevisiae deletion strains, locus YOR061W, strain CKA2, hits give low values 0.938 | S. cerevisiae deletion strains, locus YOR069W, strain VPS5, hits give low values 0.986 | S. cerevisiae deletion strains, locus YOR080W, strain dia2, hits give low values 1 | S. cerevisiae deletion strains, locus YOR144C, strain elg1, hits give low values 0.989 | S. cerevisiae deletion strains, locus YOR184W, strain ser1, hits give low values 1.01 | S. cerevisiae deletion strains, locus YOR231W, strain MKK1, hits give low values 0.992 | S. cerevisiae deletion strains, locus YOR265W, strain rbl2, hits give low values 1 | S. cerevisiae deletion strains, locus YOR316C, strain cot1, hits give low values 0.98 | S. cerevisiae deletion strains, locus YPL055C, strain LGE1, hits give low values 0.782 | S. cerevisiae deletion strains, locus YPL078C, strain atp4, hits give low values 0.939 | S. cerevisiae deletion strains, locus YPL106C, strain sse1, hits give low values 1.08 | S. cerevisiae deletion strains, locus YPL240C, strain hsp82, hits give low values 0.999 | S. cerevisiae deletion strains, locus YPL241C, strain CIN2, hits give low values 0.985 | S. cerevisiae deletion strains, locus YPL256C, strain CLN2, hits give low values 0.972 | S. cerevisiae deletion strains, locus YPR119W, strain clb2, hits give low values 0.994 | S. cerevisiae deletion strains, locus YPR141C, strain kar3, hits give low values 0.969 | S. cerevisiae deletion strains, locus YPR167C, strain met16, hits give low values 0.977 | S. cerevisiae deletion strains, strain wtn01, hits give low values 0.964 | S. cerevisiae strains, strain wild type, hits give low values 0.974

— PubChem BioAssay AID1159580 (chemical genetic matrix, 2015)
